This is a sample that favours compounds with a hit; in the whole collection about 4.1% have one here.
CFTR F508del cor: correctors of CFTR F508del function in bronchial epithelial cells; CFBE cells, YFP halide quenching; stimulated with forskolin plus potentiator P3; % fluorescence drop versus neutral controls; activity (quench increase), % at 7.58 µM; 350,000 tested, 0.36% active; AID 720511;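 active = mean added fluorescence quench of at least 8% versus neutral control, with both replicates also reaching 8%; inconclusive = only one of the mean or replicate conditions met; inactive = mean below 8% and not both replicates reaching 8%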;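 also: cells transiently co-express mutant CFTR-F508del with the halide-sensitive YFP; corrector assay measuring rescue of mutant channel to the surface after 24 h compound exposure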
PglD DTNB: blocks C. jejuni PglD acetyltransferase activity; purified PglD enzyme, DTNB colorimetric CoA detection; inhibition, % at 12.5 µM; 360,000 tested, 0.098% active; AID 602405; in the data active = inhibition above about 16%, passing the limit was not always enough; inconclusive = no clear call, values can overlap the other calls
ALR H2O2 inh: blocks human ALR sulfhydryl oxidase activity; P55789; purified ALR, DTT oxidation, H2O2 HRP-luminol luminescence; inhibition, % (concentration not given with the values); 290,000 tested, 3.8% active;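 active = mean replicate inhibition above about 79%, with every replicate also reaching it, limit read from the data; inconclusive = only one of the two criteria met; inactive = mean below limit and not every replicate reaching it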
Casp6 inh: caspase-6 (human) enzyme inhibition. P55212. purified caspase-6, Z-VEID-R110 cleavage fluorescence. inhibition, % at 12.5 µM. 350,000 tested, 0.53% active. AID 686996;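 active = mean inhibition across replicates at least about 35%, with every replicate also reaching that limit, limit read from the data; inconclusive = only one of the two criteria met; inactive = neither criterion met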
NSD2 HMT inh: NSD2 (human) methyltransferase inhibition; O96028; NSD2 peptide methylation, AlphaScreen, 120 min; inhibition, % at 12.5 µM; 310,000 tested, 0.54% active; AID 743445; in the data active = inhibition above about 50%
Env fusion inh: HIV envelope-mediated fusion inhibition; 360,000 tested, 1.1% active; HeLa-JRFL Env/CEM21 cell fusion, luciferase; inhibition, % at 12.3 µM; AID 651610;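 active = mean replicate inhibition score of at least 50 and every replicate individually at or above 50; inconclusive = only one of the two criteria met; inactive = mean below 50 and not all replicates reaching 50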
Hits are given with their value; 0 = inactive; ? = inconclusive; - = no result given; [ ] = dose if it differs, or a comment.

SMILES	CFTR F508del cor	PglD DTNB	ALR H2O2 inh	Casp6 inh	NSD2 HMT inh	Env fusion inh
COc1ccc(OC)c2sc(N(CCCN(C)C)C(=O)CCS(=O)(=O)c3ccccc3)nc12	0	0	0	0	0	0
COc1ccc(C(=O)/C=C/Sc2nc3ccccc3o2)cc1	0	0	0	0	0	0
O=C(C[C@H]1CC[C@@H](NC(=O)c2ccccc2)[C@H](CO)O1)NCc1ccc(Oc2ccccc2)cc1	0	0	-	0	-	66[16.7 µM]
CS(=O)(=O)N(Cc1ccc(Cl)cc1)c1ccc(C(=O)NCCC2=CCCCC2)cc1	-	0	0	-	0	85
CO[C@@H]1CN(C)C(=O)c2cc(NC(=O)Nc3ccccc3F)ccc2OC[C@H](C)N(CC2CC2)C[C@H]1C	0	0	-	0	-	-
O=C(NCc1ccc(F)cc1)[C@H]1[C@H](CO)[C@H]2Cn3c(cccc3=O)[C@@H]1N2Cc1ccncc1	0	0	-	0	-	-
O=C(Nc1ccc(Cl)cc1)N[C@@H]1CC[C@@H](CCNS(=O)(=O)c2ccccc2F)O[C@H]1CO	0	0	-	0	-	0
Oc1ccc(-c2csc(Nc3ccccn3)n2)c(O)c1	0	0	93	0	0	0
CCN(C(=O)CSc1ncnc2sc(C)c(C)c12)C1CCS(=O)(=O)C1 (stereo not given)	0	-	0	0	-	0
COc1cc(NC(=O)C(c2ccccc2)c2ccccc2)c(C(=O)O)cc1OC	-	0	92	0	0	0
N#Cc1c(-c2cccs2)nc(SCC(=O)c2cccs2)[nH]c1=O	-	0	98	-	0	-
Cc1c(N=C/C=C2\N(C)c3ccccc3C2(C)C)c(=O)n(-c2ccccc2)n1C	0	0	93.3	0	-	-
CC(=O)C1=C(O)C(=O)N(c2ccc(F)cc2)C1c1ccc(C)cc1 (stereo not given)	0	0	0	0	0	0
COc1cc(N)c2ncccc2c1SC	0	-	-	0	0	0
COc1cccc(-c2ccc(CC[C@H]3O[C@H]4CC[C@H](CO)O[C@H]4C[C@@H]3NC(=O)CN(C)C)cc2)c1	0	-	-	-	-	-
O=C(CSCC(=O)N1CCOCC1)Nc1ccccc1	-	0	0	-	0	-
O=C(CSc1nnc(CNC(=O)c2ccccc2)o1)Nc1ccc2c(c1)OCCO2	0	0	98	0	0	0
CN1c2ccc(-c3ccccc3)cc2[C@@H]2[C@@H](CCN2C(=O)Cc2cccnc2)[C@@H]1CO	0	0	-	0	-	-
COc1ccc(S(=O)(=O)CCC(=O)NCc2ccc(C)o2)cc1	0	0	86	0	-	0
Cc1oc(-c2ccc(Cl)cc2)nc1CN1CCCC(C(=O)NCCCN2CCCC2=O)C1 (stereo not given)	0	0	0	0	-	0
O=C(CN1CCN(Cc2ccccc2)CC1)NCC1COc2ccccc2O1 (stereo not given)	-	0	0	0	0	0
COC(=O)c1sc(-c2ccc(Cl)cc2)cc1NC(=O)c1ccccc1C(=O)O	0	-	97	0	0	0
COC(=O)[C@]1(Cc2ccccc2)N[C@H](CN(C)C(=O)Nc2ccccc2)[C@@H]2C(=O)N(Cc3ccccc3)C(=O)[C@@H]21	0	0	-	0	-	0
COc1cc(/C=N/NC(=O)c2ccncc2)ccc1O	0	0	99	0	-	0
CC(=O)C1=C(O)C(=O)N(c2ccc(O)cc2)C1c1cccc(F)c1 (stereo not given)	0	0	81.8	0	0	0
SMILES	CFTR F508del cor	PglD DTNB	ALR H2O2 inh	Casp6 inh	NSD2 HMT inh	Env fusion inh
O=C(COc1coc(CN2CCN(c3ccccc3)CC2)cc1=O)NCC1CCCO1 (stereo not given)	0	0	93.4	0	0	0
CCc1ccc(NC(=O)CSc2nnc(CNC(=O)c3c(F)cccc3Cl)o2)cc1	-	0	99	-	-	0
O=C(C[C@H]1C=C[C@H](NS(=O)(=O)c2ccccc2)[C@@H](CO)O1)N1CCc2ccccc2C1	0	0	-	0	-	0
CCn1cnc2cc(NCc3ccc(Cl)cc3)ccc21	0	0	0	0	0	0
CCN(CC)c1ccc(-n2c(O)c(C=C3N=c4ccccc4=N3)sc2=S)cc1	-	0	0	-	0	0
O=C(CSc1ccccc1C(=O)NCc1ccccc1)NC12CC3CC(CC(C3)C1)C2	-	-	0	-	0	76

High-throughput results as filed in PubChem BioAssay.
